Results filed as inconclusive are left out. Calls of active or inactive are those of the source. Calls come from the whole dose curve; as a rule, active = well fitted curve in the direction sought with a large enough effect; inconclusive = small, poorly fitted or top-dose-only effect, or another doubt; inactive = no such curve, though single readings can be large; an effect the other way counts as inactive or inconclusive.
What was measured:
NIH3T3 [1] = experiment: Cytotoxic Profiling of Annotated Libraries Using Quantitative High-Throughput Screening (AID 1296008); settings: Five cell lines viability, CellTiter-Glo ATP luminescence, 48-72 h; max response: active compounds read low; note: nearly all actives have a fitted effect of over 60% in size
Procedure, shortened: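 Cells exposed to compounds for 48 or 72 hr at 37 degrees Celsius. Viability read as ATP-coupled luminescence with CellTiter-Glo after 10 min at room temperature.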

MCC-13 = experiment: qHTS assay to identify novel small-molecules to repurpose for Merkel cell carcinoma treatment (AID 1296009); settings: MCC and control cell lines, CellTiter-Glo viability, 72 h; series mostly up to 46 µM; note: nearly all actives have a fitted effect of over 60% in size
Procedure, shortened: (§1)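 Cells were incubated with compound for 72 hr at 37 degree celsius before CellTiter-Glo addition. Luminescence was normalized with no-cell wells as full cytotoxicity and DMSO as baseline.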

MCC-26 = experiment: as above; settings: MCC and control cell lines, CellTiter-Glo viability, 72 h; series mostly up to 46 µM
Procedure, shortened: as §1

MKL-1 = experiment: as above; settings: MCC and control cell lines, CellTiter-Glo viability, 72 h; series mostly up to 46 µM
Procedure, shortened: as §1

MKL-2 = experiment: as above; settings: MCC and control cell lines, CellTiter-Glo viability, 72 h; series mostly up to 46 µM
Procedure, shortened: as §1

NIH3T3 [2] = experiment: as above; settings: MCC and control cell lines, CellTiter-Glo viability, 72 h; at 44.8 µM (top of the series) unless noted
Procedure, shortened: as §1

UISO = experiment: as above; settings: MCC and control cell lines, CellTiter-Glo viability, 72 h; series mostly up to 46 µM
Procedure, shortened: as §1

WaGa = experiment: as above; settings: MCC and control cell lines, CellTiter-Glo viability, 72 h; series mostly up to 46 µM
Procedure, shortened: as §1

C33A = experiment: Primary qHTS to identify gynecologic anti-cancer compounds using libraries of approved drugs and bioactive compounds (AID 1345084); settings: Gynecologic cancer cell panel viability, ATPlite luminescence, 48 h; series mostly up to 57.5 µM; note: nearly all actives have a fitted effect of over 55% in size
Procedure, shortened: (§2)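 Luminescence from the ATPlite ATP-monitoring reagent indicates viable cell number; lower signal means cytotoxicity. Cells received compound 16 h after seeding and were exposed for 48 h across five concentrations.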

CAOV3 = experiment: as above; settings: Gynecologic cancer cell panel viability, ATPlite luminescence, 48 h; series mostly up to 57.5 µM
Procedure, shortened: as §2

CASKI = experiment: as above; settings: Gynecologic cancer cell panel viability, ATPlite luminescence, 48 h; series mostly up to 57.5 µM
Procedure, shortened: as §2

Es-2 = experiment: as above; settings: Gynecologic cancer cell panel viability, ATPlite luminescence, 48 h; series mostly up to 57.5 µM
Procedure, shortened: as §2

HeLa = experiment: as above; settings: Gynecologic cancer cell panel viability, ATPlite luminescence, 48 h; series mostly up to 57.5 µM
Procedure, shortened: as §2

Hek293T [3] = experiment: as above; settings: Gynecologic cancer cell panel viability, ATPlite luminescence, 48 h, control line for the selectivity index; series mostly up to 57.5 µM
Procedure, shortened: as §2

JEG-3 = experiment: as above; settings: Gynecologic cancer cell panel viability, ATPlite luminescence, 48 h; series mostly up to 57.5 µM
Procedure, shortened: as §2

OV90 = experiment: as above; settings: Gynecologic cancer cell panel viability, ATPlite luminescence, 48 h; series mostly up to 57.5 µM
Procedure, shortened: as §2

PA-1 = experiment: as above; settings: Gynecologic cancer cell panel viability, ATPlite luminescence, 48 h; series mostly up to 57.5 µM
Procedure, shortened: as §2

SKOV3 = experiment: as above; settings: Gynecologic cancer cell panel viability, ATPlite luminescence, 48 h; series mostly up to 57.5 µM
Procedure, shortened: as §2

HEK293T [4] = experiment: qHTS assay to identify novel small-molecules to repurpose for Merkel cell carcinoma treatment (AID 1296009); settings: MCC and control cell lines, CellTiter-Glo viability, 72 h; at 44.8 µM (top of the series) unless noted; note: nearly all actives have a fitted effect of over 60% in size
Procedure, shortened: as §1
% is set by controls: 0 for no effect and ±100 for the full control effect.

CCOC(=O)OCC/C(SC(=O)OCC)=C(\C)N(C=O)Cc1cnc(C)nc1N
inactive: outcome (NIH3T3 [1]) | Potency (MCC-13) | Potency (MCC-26) | Potency (MKL-1) | Potency (MKL-2) | outcome (NIH3T3 [2]) | Potency (UISO) | Potency (WaGa) | Potency (C33A) | Potency (CAOV3) | Potency (CASKI) | Potency (Es-2) | Potency (HeLa) | Potency (Hek293T [3]) | Potency (JEG-3) | Potency (OV90) | Potency (PA-1) | Potency (SKOV3)

CN(C)CCCOC1(Cc2ccccc2)CCCCCC1
inactive: max response (NIH3T3 [1]) 0.545% | outcome (HEK293T [4]) | Potency (MCC-13) | Potency (MCC-26) | Potency (MKL-1) | Potency (MKL-2) | Potency (UISO) | Potency (WaGa) | Potency (C33A) | Potency (CAOV3) | Potency (CASKI) | Potency (Es-2) | Potency (HeLa) | Potency (Hek293T [3]) | Potency (JEG-3) | Potency (PA-1)

NC(=O)NC1N=C([O][Al])NC1=O (configuration not stated)
inactive: max response (NIH3T3 [1]) 1.11% | outcome (HEK293T [4]) | Potency (MCC-13) | Potency (MCC-26) | Potency (MKL-1) | Potency (MKL-2) | Potency (UISO) | Potency (WaGa) | Potency (C33A) | Potency (CAOV3) | Potency (CASKI) | Potency (Es-2) | Potency (HeLa) | Potency (Hek293T [3]) | Potency (JEG-3) | Potency (OV90) | Potency (SKOV3)

C[C@]12CCC(=O)C=C1CC[C@@H]1[C@@H]2[C@@H](O)C[C@@]2(C)[C@H]1CC[C@]2(O)C(=O)COC(=O)CCC(=O)O
inactive: outcome (NIH3T3 [1]) | Potency (MCC-13) | Potency (MCC-26) | Potency (MKL-1) | Potency (MKL-2) | outcome (NIH3T3 [2]) | Potency (UISO) | Potency (WaGa) | Potency (C33A) | Potency (CAOV3) | Potency (CASKI) | Potency (Es-2) | Potency (HeLa) | Potency (Hek293T [3]) | Potency (JEG-3) | Potency (OV90) | Potency (PA-1) | Potency (SKOV3)

CC(C)CCCC(C)NCCC(C)C (configuration not stated)
inactive: outcome (NIH3T3 [1]) | Potency (MCC-13) | Potency (MCC-26) | Potency (MKL-1) | Potency (MKL-2) | outcome (NIH3T3 [2]) | Potency (UISO) | Potency (WaGa) | Potency (C33A) | Potency (CAOV3) | Potency (Es-2) | Potency (HeLa) | Potency (Hek293T [3]) | Potency (JEG-3) | Potency (OV90) | Potency (PA-1) | Potency (SKOV3)

COc1cc(C(=O)OC(COCCC(C)C)CN2CCOCC2)cc(OC)c1OC (configuration not stated)
inactive: max response (NIH3T3 [1]) 3.87% | outcome (HEK293T [4]) | Potency (MCC-13) | Potency (MCC-26) | Potency (MKL-1) | Potency (MKL-2) | Potency (UISO) | Potency (WaGa) | Potency (C33A) | Potency (CASKI) | Potency (Es-2) | Potency (HeLa) | Potency (Hek293T [3]) | Potency (JEG-3) | Potency (OV90) | Potency (PA-1) | Potency (SKOV3)

NC(=O)COCCN1CCN(C(c2ccccc2)c2ccc(Cl)cc2)CC1 (configuration not stated)
inactive: outcome (NIH3T3 [1]) | Potency (MCC-13) | Potency (MCC-26) | Potency (MKL-1) | Potency (MKL-2) | outcome (NIH3T3 [2]) | Potency (UISO) | Potency (WaGa) | Potency (C33A) | Potency (CAOV3) | Potency (CASKI) | Potency (Es-2) | Potency (HeLa) | Potency (Hek293T [3]) | Potency (JEG-3) | Potency (OV90) | Potency (PA-1) | Potency (SKOV3)

CCOC(=O)c1ccc(NC(=O)CN2CCCCC2)cc1
inactive: outcome (NIH3T3 [1]) | Potency (MCC-13) | Potency (MCC-26) | Potency (MKL-1) | Potency (MKL-2) | outcome (NIH3T3 [2]) | Potency (UISO) | Potency (WaGa) | Potency (C33A) | Potency (CAOV3) | Potency (CASKI) | Potency (Es-2) | Potency (HeLa) | Potency (Hek293T [3]) | Potency (JEG-3) | Potency (OV90) | Potency (PA-1)

CCC(CN)=C(c1ccccc1)c1ccccc1
inactive: outcome (NIH3T3 [1]) | Potency (MCC-13) | Potency (MCC-26) | Potency (MKL-1) | Potency (MKL-2) | outcome (NIH3T3 [2]) | Potency (UISO) | Potency (WaGa) | Potency (C33A) | Potency (CAOV3) | Potency (CASKI) | Potency (Es-2) | Potency (HeLa) | Potency (Hek293T [3]) | Potency (JEG-3) | Potency (PA-1) | Potency (SKOV3)

CCCCN(CCCC)C(C(N)=O)c1ccc(OC)cc1 (configuration not stated)
inactive: outcome (NIH3T3 [1]) | Potency (MCC-13) | Potency (MCC-26) | Potency (MKL-1) | Potency (MKL-2) | outcome (NIH3T3 [2]) | Potency (UISO) | Potency (WaGa) | Potency (C33A) | Potency (CAOV3) | Potency (CASKI) | Potency (Es-2) | Potency (HeLa) | Potency (Hek293T [3]) | Potency (JEG-3) | Potency (OV90) | Potency (PA-1)

CCC(=O)O[C@H]1[C@H](O[C@@H]2[C@@H](C)[C@H](O[C@H]3C[C@@](C)(OC)[C@@H](O)[C@H](C)O3)[C@@H](C)C(=O)O[C@H](CC)[C@@](C)(O)[C@H](O)[C@@H](C)C(=O)[C@H](C)C[C@@]2(C)O)O[C@H](C)C[C@@H]1N(C)C
inactive: max response (NIH3T3 [1]) 1.01% | outcome (HEK293T [4]) | Potency (MCC-13) | Potency (MCC-26) | Potency (MKL-1) | Potency (MKL-2) | Potency (UISO) | Potency (WaGa) | Potency (C33A) | Potency (CAOV3) | Potency (CASKI) | Potency (Es-2) | Potency (HeLa) | Potency (JEG-3) | Potency (OV90) | Potency (PA-1) | Potency (SKOV3)

Nc1nc(=O)n([C@@H]2O[C@H](CO)[C@@H](O)[C@@H]2F)cc1I
inactive: max response (NIH3T3 [1]) -21.4% | outcome (HEK293T [4]) | Potency (MCC-26) | Potency (MKL-1) | Potency (MKL-2) | Potency (C33A) | Potency (CAOV3) | Potency (CASKI) | Potency (Es-2) | Potency (HeLa) | Potency (Hek293T [3]) | Potency (JEG-3) | Potency (OV90) | Potency (PA-1) | Potency (SKOV3)

C#CC(C)(CC)OC(=O)c1ccccc1C(=O)O (configuration not stated)
inactive: outcome (NIH3T3 [1]) | Potency (MCC-13) | Potency (MCC-26) | Potency (MKL-1) | Potency (MKL-2) | outcome (NIH3T3 [2]) | Potency (UISO) | Potency (WaGa) | Potency (C33A) | Potency (CAOV3) | Potency (CASKI) | Potency (Es-2) | Potency (HeLa) | Potency (Hek293T [3]) | Potency (JEG-3) | Potency (OV90) | Potency (PA-1) | Potency (SKOV3)

Source: PubChem BioAssay (NCATS)
